# Results: the supplement of paper PMC6555819
# Legend:
# Test in all cases: PBM binding z-score (relative to random genomic background probes); higher = stronger binding; sequences stand for … in GC…GCGATTGACAGCGTAGAATGAAGG
# [1] = tested on: RARb homodimer (NR concentration 270 nM)
# Method in brief: (§1)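 The probes on custom Agilent 4×180K protein-binding microarrays were double-stranded, with 34-nt variable regions bearing direct-repeat seeds, single-nucleotide variants, half-site ablations and random human genomic background sequences. Incubation lasted 1 h with ligand-free nuclear receptor dimers in PBS pH 7.4, 2% milk, 0.02% Triton X-100, 1 mM DTT, 0.2 mg/mL BSA and 0.4 mg/ml salmon testes DNA. Antibodies against each partner (one per run) detected bound dimers, and fluorescence scans were regression-normalized. Binding z-scores take the random background probes as reference.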
# [2] = tested on: RARg:RXRa (NR concentration 270 nM, RXRa partner concentration 90 nM)
# Method in brief: as §1
# [3] = tested on: RARg homodimer (NR concentration 270 nM)
# Method in brief: as §1
# [4] = tested on: RXRa DBDmut IVT, anti-RXR (DBD mutation: RXRa K156A/R161A, NR concentration 90 nM)
# Method in brief: as §1
# [5] = tested on: RXRa homodimer (NR concentration 180 nM)
# Method in brief: as §1
# [6] = tested on: THRa:RXRa (NR concentration 90 nM, RXRa partner concentration 90 nM)
# Method in brief: as §1
# [7] = tested on: THRa homodimer (NR concentration 90 nM)
# Method in brief: as §1
# [8] = tested on: VDR homodimer (NR concentration 270 nM)
# Method in brief: as §1
Sequence,PBM binding z-score [1],PBM binding z-score [2],PBM binding z-score [3],PBM binding z-score [4],PBM binding z-score [5],PBM binding z-score [6],PBM binding z-score [7],PBM binding z-score [8]
ATCTCTAGGTAACGATAGTTCAGTGAATGCAAAT,0.983,0.601,0.702,-0.137,0.128,0.928,0.354,0.517
AGAACGAGGGCACGCTGAATTGATAGCAGAGTAG,0.888,1.78,2.36,1.73,1.18,1.53,-0.215,0.542
CCTTACGGGTCACTGACAGGTTACAGCATTTGGA,3.43,6.18,4.87,1.94,5.36,3.08,0.386,1.01
CCTACTGAGCCAAAGGTCATTGATTCCAATGCTC,4.56,5.34,4.83,2.32,5.76,3.33,1.26,3.3
TCTTGTAGATCAGCAGGCTAAGAAAGCTGGCCAA,-0.81,-0.564,-0.754,0.38,-0.261,-0.424,-1.21,-0.475
ACAGACACGTGATGAAGGTAACTCAGGCTATCAT,-0.0735,0.142,0.316,0.207,0.38,0.724,0.228,-0.42
TCTAGTTGGTCAAAGGTCCCACACTCGAAATGCG,1.47,1.55,1.05,1.26,1.75,0.71,0.58,0.39
GGAACGAGGGCATTCGAGTTGATTGCATGGCGAT,0.671,1.07,1.15,3.28,0.842,3.52,-0.335,3.28
GTACCAAGTTGAATAGGTCGTTGATGAGTAGGCG,0.758,0.982,0.525,0.103,0.719,0.151,-0.492,0.477
TCTTGTAGATCAACAGGAGTTTAAGAAAGATCGA,-0.522,0.249,-0.0816,0.335,0.176,-0.275,-1.05,0.485
ACTCGGCGGACAAAGGTCAGAGCTACGCCAGTGA,4.19,5.15,4.72,0.437,4.46,2.39,0.00347,0.793
TGAATTAGGTTAAAGATCAGGGAACGTGGCGTCG,-0.0287,0.954,0.891,-0.199,1.58,0.806,0.0277,0.326
ATCTCTAGCTAAAGTTCAGTGAAAGATCGATAGA,2.45,1.76,2.45,0.982,1.11,0.511,-0.124,1.9
ATCTCCAGGTAAGACTCAGTTCAGTGAAGAACGC,0.752,0.584,0.474,0.412,0.366,1.1,1.32,1.27
CTACCAAGGTGAAGAAGGTCGTTGATTACTATTC,1.74,1.35,1.07,0.727,1.34,2.13,0.885,1.34
GCTAGTTGGTCAGTAGAAGGTCACACACCGGTCG,4.34,4.23,3.7,0.334,3.35,2.75,1.59,1.32
CCAGACAGGTGAGAAGGTAACTCGGCCTCGATTA,0.583,0.465,0.269,0.0522,0.351,0.364,0.256,-0.0946
CCTACTGGGCCCAGGTCATTGATCAGTCAAAGCA,2.14,2.06,1.28,-0.46,1.47,2.93,2.15,1.25
TATACAGGGTCAAAGGCCAGACTACGAATGTCGA,3.59,5.73,5.23,3.01,6.99,3.6,0.88,2.33

Sequence,PBM binding z-score [1],PBM binding z-score [2],PBM binding z-score [3],PBM binding z-score [4],PBM binding z-score [5],PBM binding z-score [6],PBM binding z-score [7],PBM binding z-score [8]
TTACCAAGGTGAAGGTCGTTTATCCCTCTGTAGA,1.99,1.2,1.11,0.869,1.49,2.5,1.18,1.61
CGAACTAGGTCAAGAGGTCAAAGTCCGCTTCCCG,5.66,8.2,7.63,2.69,8.43,4.34,2.51,3.88
CCTTACGGGTGACGAGGTTATAGCACGACGAGCG,1.05,1.29,0.849,-0.461,1.95,1.33,0.317,0.36
TCTAGTTGGTCAAAGGTCACACAATCGAAATGCG,5.17,7.33,7.01,1.98,8.48,4.11,2.21,3.09
AGAATGAGGTTATTGAGATCAGGGAATTGCGGTC,1.07,1.43,0.831,2.21,2.16,2.45,1.01,1.28
GCTATTAGTTGAAAGGGCAACCTAATGATTCTCG,2.01,1.35,1.38,0.966,1.24,0.901,-0.0101,0.284
CTCGAAAGGTCGGTTGAGGTGAGTATGCGGATAA,2.57,2.73,2.73,0.85,2.4,5.15,1.43,0.532
CCAACTGGGGCAAAGGTTACCATACTCAGTACGA,2.56,3.77,2.06,0.365,4.41,1.84,0.0572,0.0335
TCATATAGATAAAGGTGAAAGTCGAACGATATGA,1.08,1.29,1.2,1.18,1.9,0.819,-0.268,-0.308
CCCGACAGGTGAAAGGTAACTCAGTCTGGTACGC,0.903,1.26,0.581,-0.307,2.02,1.09,0.506,-0.0778
GCTAGTTGGGCAGTAAAAGGTCACACACCGGTCG,5.15,5.03,4.7,0.364,5.38,3.49,1.62,1.66
ATCTCTAGGTAAAGATAGTTCCGTGAATGCAAAT,-0.314,-0.154,0.427,-0.0164,0.0158,0.316,0.233,0.309
ACAGAGAGGTGAGTGAAGGTAACTCAGCTGGACG,0.91,0.89,1.24,-0.227,0.647,2.59,0.294,-0.548
AGAACGAGGGCAATGATTTGATAGCACGGGTGGC,0.954,0.982,1.4,1.64,0.834,0.95,0.00137,0.721
CCGACTGGGGCAGAAAGGTCACCATACCATCCGG,5.15,5.42,5.69,-0.33,5.7,3.2,1.38,1.86
CGAACCAGGTCATTGACAGGACAGTGAATAGTAA,2.5,4.94,4.22,3.22,3.57,3.31,1.84,1.8
GCGACTCGGGCAAAGCAGGTTACCATAAGGTTGG,0.473,0.453,0.464,-0.723,0.252,1.87,-0.264,-0.533
GCTTGTAGATCAAGGTCAAGAAAGACTAAGCTAA,3.18,3.61,3.42,1.03,3.6,3.36,1.74,1.37
ATCTCTAGGTAAGACGCAGTTCAGTGAAGAACGC,0.117,0.165,0.097,0.0393,-0.00227,0.223,-0.325,0.544

Sequence,PBM binding z-score [1],PBM binding z-score [2],PBM binding z-score [3],PBM binding z-score [4],PBM binding z-score [5],PBM binding z-score [6],PBM binding z-score [7],PBM binding z-score [8]
TAGCCTAGGTCAGATCGGGCCAGCATACGCTATA,2.06,2.68,3.52,-0.834,1.72,4.27,0.0653,-0.746
CGACCAAGGTCAGAGAGGTCAGTGAATGCCGAGT,5.37,6.34,7.04,3.34,5.82,4.15,2.11,5.63
CCTACTGGGCCATGCAGAGGTCATTGATCATATG,3.99,4.29,2.87,0.291,3.81,3.05,1.12,3.36
ATGTGTAGGTTAAGGGTCATTCAGGTTGGTTCGC,4.06,4.95,3.99,2.14,6.33,3.69,2.32,5.37
AGAATGAGGTTACCAAAGATAAGGGAAACGCTTG,0.456,1.85,1.54,1.02,2.18,2.55,0.618,0.393
CCTACTGGGCCAACGGTCATTGATTCCAATGCTC,1.45,0.293,0.841,-0.454,-0.191,-0.306,-0.382,-0.141
GCATATAGGTAATACAAAGTGAAAGTCCGATTGT,-0.658,0.129,0.264,0.278,0.0953,0.0465,-0.756,-0.321
AGAATGAGGTTAGTAAGATCAGGGAATTGCGGTC,0.918,0.607,0.689,0.175,0.741,1.33,0.245,0.435
TCTAGTTGGTCACTGAGGTCACACACGACGGGTA,4.59,4.76,4.83,1.56,5.14,4.47,5.09,4.16
GCAGACAGGTGAAACGCAGGTAACTCTGGGTGGC,-0.101,0.724,0.0252,-0.652,0.337,0.963,-0.802,-0.811
ATCGAAAGGTCGAGGTGAGTATTGAGAAAGGGAA,3.11,4.2,3.88,0.619,4.12,2.93,0.768,0.377
ATCGAAAGGTCGTGCGGTGAGTATACAGAAAGGC,2.65,4.48,4.28,1.56,4.78,2.51,-0.0433,1.31
AGAACGAGGGCACACTGAGTTGATAGCAGAGTAG,1.02,1.64,1.91,2.1,1.24,1.72,0.167,1.78
CGAACTAGGTCAGAACAGGATAGTGAAGGATGAT,1.64,2.44,3.17,0.707,1.34,2.39,0.235,0.187
CCGACTGGGGCAAGGTTACTATAACGCACAGCCA,1.04,0.944,1.12,-0.108,0.985,0.939,0.2,0.00113
CCGAGTAGGTTATGGGGCCTTCAGGCAACGGTGA,0.593,0.0658,0.0449,-0.932,0.358,0.547,0.292,0.0348
ATCGAAAGGTCGAAGGTGAGTAGACCCACCCGAA,2.17,4.35,4.04,1,5.53,1.87,-0.399,-0.0656
GCTATTAGTTGAAAGGGCGACCGAATGATTCTCG,0.767,0.148,0.219,0.775,0.22,-0.155,-0.468,0.16
